Experimental data published in PubChem BioAssay (NCATS).
Values joined by “and” are separate entries in the source; they are usually repeats but may differ in a detail not shown here. Equal values may be shown once. Records with an inconclusive call do not appear. Active and inactive are the calls of the source. Unless noted, calls follow the shape of the dose curve; as a rule, active = well fitted curve in the direction sought with a large enough effect; inconclusive = small, poorly fitted or top-dose-only effect, or another doubt; inactive = no such curve, though single readings can be large; an effect the other way counts as inactive or inconclusive.

Experiments:
[1] = qHTS assay for small molecule disruptors of the mitochondrial membrane potential - 1 hr assay (AID 651754; calls by dose curve; also: % is scaled to controls: 0 for no effect and ±100 for the full control effect; nearly all actives have a fitted effect of over 35% in size)
How it was run: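 HepG2 cells, attached overnight at 37C, were exposed to compound or DMSO vehicle for 1 hr at 37C, 5% CO2, then stained with Mito-MPS dye for 30 min. Red aggregate versus green monomer fluorescence reports membrane potential.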

[2] = qHTS assay for small molecule disruptors of the mitochondrial membrane potential - 5 hr assay (AID 651755; calls by dose curve; also: % is scaled to controls: 0 for no effect and ±100 for the full control effect; nearly all actives have a fitted effect of over 40% in size)
How it was run: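 HepG2, 2,000 cells/well, overnight attach; cpd or DMSO 5 hr, 37C/5% CO2; Mito-MPS 30 min 37C; fluor 490/535 + 540/590 nm.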

[3] = biological target: Peroxisome proliferator-activated receptor alpha (Homo sapiens) (UniProt Q07869); assay: qHTS assay for small molecule agonists of the peroxisome proliferator-activated receptor alpha (PPARalpha) signaling pathway (AID 651778); details: PathHunter PPARalpha complementation, chemiluminescence, 6 h; active compounds read high; also: % of control where 0% means no effect
How it was run: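 Chemiluminescence from complemented enzyme reported PPARalpha activation in cells after 6 hr of compound treatment at 37 C. The detection reagent was incubated for 60 min at room temperature, and compounds were scored as agonists.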

[4] = biological target: Nuclear receptor ROR-gamma (Homo sapiens) (UniProt P51449); assay: qHTS assay for small molecule antagonists of the retinoid-related orphan receptor gamma (ROR-gamma) signaling pathway (AID 651802); also: nearly all actives have a fitted effect of over 60% in size; also: potency is read from the fitted curve at half-maximal effect
How it was run: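 CHO cells carrying TET-inducible ROR-gamma and an ROR response element–luciferase reporter were exposed to compound, then induced with doxycycline. After 16hr at 37C, luminescence was read; lower signal indicates antagonism.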

[5] = qHTS assay for small molecule agonists of the antioxidant response element (ARE) signaling pathway measured by Nrf2-dependant transcriptional activity (AID 720636; active = well fitted curve in the direction sought with a large enough effect in the repeat runs; an effect the other way counts as inactive or inconclusive;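 also: HepG2 cells with an ARE-driven luciferase reporter; % of control where 0% means no effect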)
How it was run: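 ONE-Glo luminescence, read 30 min after reagent addition at room temperature, reflected ARE reporter activity in HepG2 cells that had been incubated with compound for 16 hr at 37 C in 1% dialyzed FBS.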

[6] = qHTS assay for small molecule antagonists of the retinoid-related orphan receptor gamma (ROR-gamma) signaling pathway - cell viability counter screen (AID 720652; active = well fitted curve in the direction sought with a large enough effect in the repeat runs; an effect the other way counts as inactive or inconclusive;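 also: compound exposure lasted 16 hr before ATP read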; also: potency is read from the fitted curve at half-maximal effect)
How it was run: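 Counter screen in CHO cells carrying TET-inducible ROR-gamma and an ROR response element-luciferase reporter; cells plated 5 hr, compound pinned, doxycycline added, then 16 hr at 37 C. Viability read as intracellular ATP by CellTiter-Glo luminescence.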

[7] = qHTS assay for small molecule agonists of the antioxidant response element (ARE) signaling pathway measured by Nrf2-dependant transcriptional activity - cell viability counter screen (AID 720653; active = well fitted curve in the direction sought with a large enough effect in the repeat runs; an effect the other way counts as inactive or inconclusive; also: % is scaled to controls: 0 for no effect and ±100 for the full control effect); details: ARE-bla HepG2 viability, CellTiter-Glo ATP luminescence, 16 h; active compounds read low
How it was run: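 Cytotoxicity counter screen: intracellular ATP quantified by CellTiter-Glo luminescence in the same ARE-bla HepG2 plates, after 16 h compound exposure and a 2 h beta-lactamase substrate step.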

[8] = qHTS assay for cell viability of the p53RE-bla HCT-116 cell line (AID 743292); also: % is scaled to controls: 0 for no effect and ±100 for the full control effect; nearly all actives have a fitted effect of over 55% in size
How it was run: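 After plating at 4,000 cells per well and a 5 h rest at 37 C, HCT-116 cells carrying p53RE-bla received test chemicals in DMSO. Sixteen hours later at 37 C, CellTiter-Glo was added and luminescence recorded following 30 min at room temperature.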

[9] = biological target: Nuclear receptor subfamily 1 group I member 2 (Rattus norvegicus) (UniProt Q9R1A7); assay: qHTS assay for small molecule activators of the rat pregnane X receptor (rPXR) signaling pathway (AID 651751; call rule not given here; also: 0% is about no effect); details: rPXR reporter cells, luciferase (One-Glo), 24 h
[10] = qHTS assay for small molecule activators of the human pregnane X receptor (PXR) signaling pathway (AID 720659; call rule not given here; also: 0% is about no effect)
[11] = qHTS assay to identify small molecules that stimulate interleukin-8 (IL-8) secretion (AID 651758; active = well fitted activation curve with a large enough effect in the signal ratio; the % refers to the signal ratio; also: 0% is about no effect)
How it was run: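 Secreted IL-8 measured by TR-FRET sandwich (cryptate and XL665 antibodies) from THP-1 cells exposed to compound overnight (16 hrs, 37 C).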

[12] = qHTS assay for environmental chemicals that activate the Aryl hydrocarbon Receptor (AhR) signaling pathway (AID 651777); details: 1A2-DRE human hepatoma cells, luciferase, 24 h; activation: active compounds read high; also: nearly all actives have a fitted effect of over 15% in size; also: potency is read from the fitted curve at half-maximal effect; as to activation: % of control where 0% means no effect
How it was run: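 Following a 24 hr incubation with test chemicals at 37 C and 5% CO2, 1A2-DRE human hepatoma cells received One-Glo reagent; after 30 min at room temperature, luciferase output reflected CYP1A2 induction via AhR.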

[13] = qHTS assay for cell viability of HEK293 cells (AID 743288); details: ATP luminescence (CellTiter-Glo), 18 h, active compounds read low; also: % is scaled to controls: 0 for no effect and ±100 for the full control effect; nearly all actives have a fitted effect of over 50% in size
How it was run: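 Total intracellular ATP, measured with a luciferase-coupled reagent, indicates the number of viable HEK293 cells. Exposure to test chemicals lasts 18 h at 37 C in 1,536-well format at 2,000 cells/well.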

[14] = biological target: Tumor necrosis factor (Homo sapiens) (UniProt P01375); assay: qHTS assay to identify small molecules that stimulate Tumor Necrosis Factor-alpha (TNF-alpha) secretion (AID 651757; active = well fitted curve in the direction sought with a large enough effect in the signal ratio; the % refers to the signal ratio; also: 0% is about no effect)
How it was run: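 THP-1 cells were exposed to compounds for 17 hrs at 37 C, after which secreted TNF-alpha was measured by homogeneous HTRF (TR-FRET) using cryptate- and XL665-labeled anti-TNF-alpha antibodies, read after 3 hr at room temperature.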

Tumor necrosis factor (Homo sapiens), sequence (P01375 whole entry, looked up): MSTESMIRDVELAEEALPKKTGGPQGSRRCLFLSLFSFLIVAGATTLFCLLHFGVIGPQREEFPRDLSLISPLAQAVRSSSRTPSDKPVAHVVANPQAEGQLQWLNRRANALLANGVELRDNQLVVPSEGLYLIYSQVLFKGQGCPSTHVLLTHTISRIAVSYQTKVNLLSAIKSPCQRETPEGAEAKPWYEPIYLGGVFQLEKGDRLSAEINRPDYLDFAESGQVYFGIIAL
Peroxisome proliferator-activated receptor alpha (Homo sapiens), sequence (Q07869 whole entry, looked up): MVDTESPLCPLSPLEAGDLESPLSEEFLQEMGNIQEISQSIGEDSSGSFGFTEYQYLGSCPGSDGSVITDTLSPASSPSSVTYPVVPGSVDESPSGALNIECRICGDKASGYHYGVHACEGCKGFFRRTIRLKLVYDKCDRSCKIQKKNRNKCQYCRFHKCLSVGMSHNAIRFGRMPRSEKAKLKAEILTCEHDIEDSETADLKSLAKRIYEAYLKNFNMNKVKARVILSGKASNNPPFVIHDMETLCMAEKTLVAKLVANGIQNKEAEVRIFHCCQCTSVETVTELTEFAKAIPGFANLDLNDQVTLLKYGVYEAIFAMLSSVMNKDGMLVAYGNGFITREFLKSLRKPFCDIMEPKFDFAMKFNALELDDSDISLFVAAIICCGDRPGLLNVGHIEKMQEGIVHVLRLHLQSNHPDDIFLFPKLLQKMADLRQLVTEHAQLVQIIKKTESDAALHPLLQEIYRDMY
Nuclear receptor subfamily 1 group I member 2 (Rattus norvegicus), sequence (Q9R1A7 whole entry, looked up): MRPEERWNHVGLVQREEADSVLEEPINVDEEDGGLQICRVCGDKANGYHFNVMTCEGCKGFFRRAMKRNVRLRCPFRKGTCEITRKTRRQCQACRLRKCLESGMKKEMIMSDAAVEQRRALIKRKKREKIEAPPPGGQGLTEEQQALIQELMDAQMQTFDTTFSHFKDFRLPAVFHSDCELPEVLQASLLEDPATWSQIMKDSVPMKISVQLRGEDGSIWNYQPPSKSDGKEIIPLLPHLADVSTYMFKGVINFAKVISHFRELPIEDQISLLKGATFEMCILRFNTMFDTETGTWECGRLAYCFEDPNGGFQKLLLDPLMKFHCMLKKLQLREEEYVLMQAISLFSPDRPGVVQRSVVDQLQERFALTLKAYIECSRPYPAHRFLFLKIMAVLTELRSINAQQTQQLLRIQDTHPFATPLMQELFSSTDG
Nuclear receptor ROR-gamma (Homo sapiens), sequence (P51449 whole entry, looked up): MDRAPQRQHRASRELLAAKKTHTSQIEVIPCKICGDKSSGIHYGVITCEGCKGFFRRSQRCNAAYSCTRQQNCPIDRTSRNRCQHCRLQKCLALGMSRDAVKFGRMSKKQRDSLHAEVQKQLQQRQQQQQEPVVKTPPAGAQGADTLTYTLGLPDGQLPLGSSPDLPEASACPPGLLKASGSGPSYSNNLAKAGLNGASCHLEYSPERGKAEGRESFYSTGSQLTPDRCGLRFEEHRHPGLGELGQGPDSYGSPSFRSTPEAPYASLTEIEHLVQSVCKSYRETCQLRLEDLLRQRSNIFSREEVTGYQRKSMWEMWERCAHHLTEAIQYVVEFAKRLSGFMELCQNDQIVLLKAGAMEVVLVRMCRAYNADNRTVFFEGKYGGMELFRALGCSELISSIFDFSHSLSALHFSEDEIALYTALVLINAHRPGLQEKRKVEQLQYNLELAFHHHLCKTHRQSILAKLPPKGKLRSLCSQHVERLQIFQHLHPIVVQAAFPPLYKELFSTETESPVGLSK

CC(C)(O)CCC(C)(C)O
inactive: Potency [1] | Potency [2] | max response [3] -3.81% | Potency [4] | outcome [5] | Potency [6] | max response [7] -2.27% | Potency [8] | max response [9] 3.24% | outcome [10]

CCCCCCO
inactive: Potency [2] | Potency [11] | activation [12] -0.44% | max response [3] 6.04% | Potency [4] | outcome [5] | Potency [6] | max response [7] 4.6% | max response [13] 3.47% | Potency [8] | max response [9] 2.06% | outcome [10]

CCCCC/C=C/C=C/C=O
inactive: Potency [2] | Potency [14] | activation [12] 0.997% and -0.836% | max response [3] -2.99% and -1.24% | outcome [5] | max response [7] -0.854% and -5.85% | max response [13] -1.02% | Potency [8] | max response [9] 5.82% and -4.16% | outcome [10]
active: Potency [4] 33.5 µM | Potency [6] 23.7 µM

C=CCOC(=O)COCCC(C)C
inactive: Potency [1] | Potency [2] | activation [12] -0.312% | max response [3] -5.81% | Potency [4] | outcome [5] | Potency [6] | max response [7] 5.49% | max response [13] -0.0294% | Potency [8] | max response [9] -3.06% | outcome [10]

CN(C)CCCNCCCN
inactive: Potency [1] | Potency [2] | activation [12] 0.0352% | max response [3] -2.56% | Potency [4] | outcome [5] | Potency [6] | max response [7] -2.03% | max response [13] -0.667% | Potency [8] | max response [9] -0.438% | outcome [10]

O=C1CCC(=O)O1
inactive: Potency [2] | Potency [14] | activation [12] -1.39% | max response [3] 3.38% | Potency [4] | outcome [5] | Potency [6] | max response [7] -3.63% | max response [13] -3.25% | Potency [8] | max response [9] -4.75% | outcome [10]

NC(=S)NNC(N)=S
inactive: Potency [1] | Potency [2] | activation [12] 0.955% and 1.28% | max response [3] 0.409% and -1.13% | Potency [4] | outcome [5] | Potency [6] | max response [13] -2.43% and -16.6% | Potency [8] | max response [9] -3.78% and 5.23% | outcome [10]

Cc1ccc(C)c([N+](=O)[O-])c1
inactive: Potency [1] | Potency [2] | activation [12] 0.781% | max response [3] -2.55% | Potency [4] | outcome [5] | Potency [6] | max response [7] -4.07% | Potency [8] | max response [9] -1.78% | outcome [10]

C[C@@H]1O[C@@H](O[C@@H]2[C@@H](O)[C@H](OCCc3ccc(O)c(O)c3)O[C@H](CO[C@@H]3O[C@H](CO)[C@@H](O)[C@H](O)[C@H]3O)[C@H]2OC(=O)/C=C/c2ccc(O)c(O)c2)[C@H](O)[C@H](O)[C@H]1O
inactive: Potency [1] | Potency [2] | max response [3] 0.275% | Potency [4] | outcome [5] | max response [13] -6.2% | Potency [8] | max response [9] 1.79% | outcome [10]

CC(C)(C)OCC1CO1 (configuration not stated)
inactive: Potency [1] | Potency [2] | max response [3] -5.74% | Potency [6] | max response [7] 11% | max response [13] -0.898% | Potency [8] | max response [9] 0.0184% | outcome [10]

O=C1NC(=O)c2cc([N+](=O)[O-])ccc21
inactive: Potency [1] | Potency [2] | activation [12] -0.349% | max response [3] -3.3% | Potency [4] | outcome [5] | Potency [6] | max response [7] -3.07% | Potency [8] | max response [9] 1.8% | outcome [10]

Cc1ccc(S(=O)(=O)NC2CCCCC2)cc1
inactive: Potency [1] | Potency [2] | Potency [14] | Potency [11] | activation [12] -0.456% | max response [3] -1.4% | outcome [5] | max response [7] 1.13% | max response [13] -5.72% | Potency [8]

COc1ccc(N=[N+]([O-])c2ccc(OC)cc2)cc1
inactive: Potency [1] | Potency [2] | max response [3] -3.57% | max response [7] -28.6% | max response [13] -5.78% | Potency [8]
active: Potency [12] 1.12 µM

O=Cc1c(Cl)cccc1Cl
inactive: Potency [14] | max response [3] 25.1% | outcome [5] | Potency [6] | max response [7] 11.9% | max response [13] -9.95% | Potency [8] | max response [9] 8%
active: Potency [4] 16.8 µM

Cc1c(N)cccc1N
inactive: activation [12] 6.39% | max response [3] 0.845% | outcome [5] | Potency [6] | max response [7] 1.04% | max response [13] 6.3% | Potency [8] | max response [9] 3.73% | outcome [10]

C=CCCCCCCC=C
inactive: Potency [1] | Potency [2] | Potency [14] | activation [12] 0.475% | max response [3] 4.13% | Potency [4] | outcome [5] | Potency [6] | max response [7] 5.83% | max response [13] 3% | Potency [8]
